From PubChem BioAssay AID2315 (National Center for Advancing Translational Sciences (NCATS), 2010)
Screen size: about 290,000 compounds; about 27,000 (9.3%) were called active. For the sample, actives were picked, then their nearest neighbours and some compounds at random. Unmarked numbers belong to inactive results. No stated cut-off is given here; in the data, active means inhibition mostly above about 28% (no sharp cut-off); inactive means mostly below about 43%.

Assay: A qHTS for Small Molecule Inhibitors of Shiga Toxin; further: 0% is about no effect
Conditions: Vero cells, Shiga toxin protein synthesis inhibition reporter; at 38.7 µM, stronger effect = higher value
With `CCC(C(=O)NCc1cccnc1)n1nc(C)c2sc3ccccc3c2c1=O` (configuration not stated) the inhibition was -2.63%. For `O=C(Cc1ccc(Br)cc1)N1CCN(c2ccccn2)CC1`, the inhibition was 45.9% (active). With `CCOc1ccc(S(=O)(=O)Nc2ccc(OC)nc2)cc1` the inhibition was 33.9%. `CC(C)CC(=O)NC(=S)Nc1cc(C(=O)O)ccc1Cl` gave an inhibition of 30.7%. With `COc1ccc(-c2cc(=O)oc3cc(OCC(=O)N(C)C4CCS(=O)(=O)C4)ccc23)cc1` (configuration not stated) the inhibition was -5.59%. `C/C(=N/NC(=O)c1ccncc1)c1ccc2c(c1)OCO2` gave an inhibition of 1.65%. `CCOc1ccc(Nc2nc(Cl)nc(N3CCN(c4ccc(OC)cc4)CC3)n2)cc1` showed an inhibition of -1.73%. Work on `CCCCCCC(O)(CCN1CCCCC1)c1ccccc1` (configuration not stated) yielded an inhibition of -7.11%. For `CCOc1cc(/C=C(\C#N)c2nc(-c3cccs3)c(NC(C)=O)s2)ccc1O`, the inhibition was -0.261%. With `COc1cccc(/C=C/c2ccc3ccccc3n2)c1OC(C)=O` the inhibition was 42.7% (active). `Cc1noc(NS(=O)(=O)c2ccc(NC(=O)C34CCC(CC3)C4)cc2)c1C` showed an inhibition of 0.59%. In the case of `Cc1cccc(C(=O)N2CCC(c3nc4ccccc4s3)CC2)c1`, the inhibition was -12.1%. `O=S(=O)(Nc1ccc(Oc2ncccn2)c(Cl)c1)c1ccc(F)cc1` gave an inhibition of -3.73%. With `COc1ccccc1N1CCN(S(=O)(=O)c2ccc(Cl)cc2)CC1` the inhibition was -2.2%. `COc1ccc([N+](=O)[O-])cc1NC(=O)CCc1ccccc1` gave an inhibition of 17%. With `Cc1ccc2nc(-c3ccc(NC(=O)c4cccnc4)cc3)oc2c1` the inhibition was 142% (active). In the case of `COc1ccc(N2C(=O)NC(NS(=O)(=O)c3ccc(Cl)cc3)(C(F)(F)F)C2=O)cc1` (configuration not stated), the inhibition was -3.26%. Molecule `CN=C1S/C(=C\c2c(OC)cc(OC)cc2OC)C(=O)N1C` has an inhibition of -8.5%. Work on `COc1cccc(OCc2nnc3n2N=C(c2ccccc2)C(CC(=O)O)S3)c1` (configuration not stated) yielded an inhibition of -9.17%. Work on `Cc1cccc(N(C)C(=O)c2cc(S(=O)(=O)N3CCCCC3)c[nH]2)c1` yielded an inhibition of -6.21%. In the case of `COc1ccccc1Oc1nc(-c2cccnc2)nc2ccccc12`, the inhibition was 10.4%. In the case of `Fc1ccccc1OCCSc1nc2ccccc2o1`, the inhibition was 110% (active). Molecule `CC(C)n1c(NCc2c[nH]c3ccccc23)nc2ccccc21` has an inhibition of 8.94%. `CC(=O)N1CCN(C(=O)C2(NC(=O)Nc3ccc(C)cc3)CCCCC2)CC1` gave an inhibition of 23.1%. `O=C(Nc1nc2ccc([N+](=O)[O-])cc2s1)c1ccc(S(=O)(=O)N2CCCc3ccccc32)cc1` showed an inhibition of -9.77%. In the case of `Cn1c(CC(=O)Nc2ccc(F)cc2)nnc1SCC(=O)NC1CCCCC1`, the inhibition was -5.18%. In the case of `O=[N+]([O-])c1cccc(Nc2c3ccccc3nc3ccccc23)c1`, the inhibition was -12.3%. `O=C(NCc1cccc(Cl)c1)C1CCN(c2nnc(N3CCCC3=O)s2)CC1` showed an inhibition of -4.8%. Molecule `Cc1cc(C)c2nc(-c3ccco3)cc(C(=O)O)c2c1` has an inhibition of -7.1%. Molecule `COCc1nnc(NC(=O)CS(=O)(=O)Cc2ccccc2)s1` has an inhibition of 3.05%. For `CC(C)CC(=O)Nc1nnc(S(=O)(=O)N(C)c2ccc(Cl)cc2)s1`, the inhibition was -4.79%. `O=C(Nc1ccccc1C(=O)N1CCCCCC1)c1ccccc1Cl` showed an inhibition of -4.45%. `O=C(Cc1cccc2ccccc12)NCCC1=CCCCC1` gave an inhibition of -13.5%. For `S=C(NCc1ccc(Cl)cc1)NC1CCCCC1`, the inhibition was -6.42%. For `O=C(N/N=C/C=C/c1ccco1)c1cccs1`, the inhibition was 104% (active). `CCOc1ncccc1C(=O)OCc1cn2cc(Cl)ccc2n1` showed an inhibition of 18.7%. In the case of `O=C(COc1ccccc1Cl)N1CCCCCCC1`, the inhibition was 36.9%. With `O=C(Nc1ccc(Sc2ccc(Br)cc2)cc1)c1ccco1` the inhibition was 60.3% (active). With `COc1ccc(OC)c(C(=O)NC(CC(N)=O)c2ccc(N3CCC(N4CCCCC4)CC3)c([N+](=O)[O-])c2)c1` (configuration not stated) the inhibition was -6.13%. Molecule `O=C(CN1CCN(c2ccc(Cl)cc2)CC1)N1CCCC1` has an inhibition of -2.98%. For `OC(c1nnc(-c2ccccc2)o1)c1cccs1` (configuration not stated), the inhibition was 111% (active). `FC(F)(F)c1nnc2c3ccccc3c(Cl)nn12` gave an inhibition of 5.58%. For `O=C(Oc1ccc(-c2nc(-c3ccccn3)no2)cc1)c1ccccc1`, the inhibition was 33% (active). `Cc1cc2c(cc1S(=O)(=O)NCc1ccc(Cl)cc1)OCC(=O)N2` gave an inhibition of -2.9%. For `Cc1ccc(C)c(N2C(=O)CS/C2=N\NC(=O)c2ccccc2Cl)c1`, the inhibition was -31.2%. For `Cc1cc(NS(=O)(=O)c2ccc(NC(=S)NC(=O)c3ccc(F)cc3Cl)cc2)no1`, the inhibition was 16.8%. In the case of `O=C(NCCC1=CCCCC1)c1ccc(Cl)c([N+](=O)[O-])c1`, the inhibition was 78.7% (active). In the case of `Cc1ccc(-c2ccc(/C=C(\C#N)C(N)=S)o2)c([N+](=O)[O-])c1`, the inhibition was 19.2% (active). `CC(C)C(=O)Nc1nnc(SCC(=O)N2C(C)CCCC2C)s1` (configuration not stated) gave an inhibition of -4.35%. Molecule `CCOCCCNC(=S)Nc1ccc2nc(N3CCN(CC)CC3)cc(C)c2c1` has an inhibition of 4.52%. Molecule `COCC1CCCN(Cc2cn[nH]c2-c2cc3ccccc3o2)C1` (configuration not stated) has an inhibition of 56.9%. In the case of `COc1ccc(NC(=O)CCn2ccnc2)c(OC)c1`, the inhibition was -6.3%. With `O=C(Nc1ccc(Cl)cc1)OCc1cc(-c2ccccc2)on1` the inhibition was 49.1%. With `O=C(Nc1ccc(S(=O)(=O)N2CCOCC2)cc1)c1ccc2ncsc2c1` the inhibition was 64.5% (active). `CN(C)CCCNC(=O)c1cc(C(=O)Cc2ccc(Cl)cc2)c[nH]1` gave an inhibition of -5.52%. For `COC(=O)CNC(=O)c1ccccc1F`, the inhibition was -15.6%. Molecule `Cc1cc(S(=O)(=O)N2CCOCC2)ccc1OCC(=O)N1CCOCC1` has an inhibition of 26.1%. Molecule `CCOc1ccc(/C=N/NC(=O)C(C)Sc2ccccn2)cc1OCC` (configuration not stated) has an inhibition of -9.85%. Molecule `Cc1ccc(NC(=O)c2cccs2)cc1S(=O)(=O)N(C)C` has an inhibition of 30%. `CCOC(=O)c1cccc(NS(=O)(=O)c2c(C(=O)N3CCCCCC3)c(C)n(C)c2C)c1` gave an inhibition of -9.67%. Molecule `Cc1cc(Cl)nc(NC(=O)Nc2cccc(Cl)c2)n1` has an inhibition of 61.3%. In the case of `O=C(N/N=C/c1cccc(OCc2ccccc2)c1)c1ccc(Br)o1`, the inhibition was 46.8% (active).
